Assay outcomes (PubChem)
Compounds with a hit are over-represented: about 9.2% of the library has one in this group of screens.
ELG1 genotox: qHTS screen for small molecules that induce genotoxicity in human embryonic kidney (HEK293T) cells expressing luciferase-tagged ELG1 | HEK293T ELG1-luciferase reporter, luminescence, 16 h | Potency, µM (top dose mostly 46 µM), without a hit: at the highest dose activity change, positive = activation, hits mostly activators | 330,000 compounds, 1.3% hits | AID 504466, 2011; also: % of control where 0% means no effect; nearly all actives have a fitted effect of over 60% in size
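After overnight (16 hr) compound treatment at 37 °C, ELG1-luciferase HEK293T cells were lysed with ONE-Glo; luminescence quantified 30 min later at room temperature.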
FLuc modulator: qHTS profiling assay for firefly luciferase inhibitor/activator using purifed enzyme and Km concentrations of substrates (counterscreen for miR-21 project); purified FLuc, Km substrates, luminescence inhibition; Luciferin 4-monooxygenase (Photinus pyralis), P08659; Potency, µM (doses to about 57.5 µM), without a hit: top-dose activity change, negative = inhibition, most hits filed as inhibitors; 360,000 compounds, 6.9% hits;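 also: plate controls were vehicle for no effect and reference inhibitor for full effect; nearly all actives have a fitted effect of over 55% in size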
Target sequence (P08659 whole entry, looked up): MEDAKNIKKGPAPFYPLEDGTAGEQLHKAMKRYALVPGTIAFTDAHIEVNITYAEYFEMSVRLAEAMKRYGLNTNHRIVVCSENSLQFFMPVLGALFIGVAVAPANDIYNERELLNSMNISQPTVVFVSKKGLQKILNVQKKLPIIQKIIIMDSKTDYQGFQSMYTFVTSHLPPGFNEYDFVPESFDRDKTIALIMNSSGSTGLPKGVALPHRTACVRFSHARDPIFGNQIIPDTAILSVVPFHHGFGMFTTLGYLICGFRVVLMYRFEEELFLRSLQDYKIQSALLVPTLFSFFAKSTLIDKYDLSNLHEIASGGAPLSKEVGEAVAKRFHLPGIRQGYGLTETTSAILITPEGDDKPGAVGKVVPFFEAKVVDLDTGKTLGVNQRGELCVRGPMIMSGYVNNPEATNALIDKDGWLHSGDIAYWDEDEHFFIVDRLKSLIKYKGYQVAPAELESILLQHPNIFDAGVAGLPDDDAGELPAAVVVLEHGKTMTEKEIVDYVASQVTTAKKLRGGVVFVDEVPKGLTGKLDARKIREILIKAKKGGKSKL
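Biochemical qHTS of compounds, final roughly 60 µM downward over six points, against 10 nM purified firefly luciferase using Km concentrations of substrates (10 uM D-luciferin, 10 uM ATP) in Tris acetate pH 7.5 buffer; luminescence output.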
SMN2 splice up: qHTS Assay for Enhancers of SMN2 Splice Variant Expression | HEK293 SMN2-luciferase splicing reporter, luminescence, 30-36 h | Potency, µM (series often up to 46.1 µM), without a hit: at the top dose activity change, positive = activation, usual class: activators | 210,000 compounds, 2.8% hits | AID 1458, 2008; also: % of control where 0% means no effect; nearly all actives have a fitted effect of over 55% in size
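qHTS luciferase splicing reporter: luminescence rises when SMN2 exon 7 is included in transfected HEK293 cells. Compound exposure lasted 30-36 h at 37C, with 4.5 mM final sodium butyrate as control, followed by a ONE-Glo read.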
ELG1 DNA repair: qHTS screen for small molecules that inhibit ELG1-dependent DNA repair in human embryonic kidney (HEK293T) cells expressing luciferase-tagged ELG1; Potency, µM (series often up to 46.1 µM), without a hit: at the highest dose activity change, negative = inhibition, hits mostly inhibitors; HEK293T ELG1-luciferase reporter, luminescence, 16 h; DNA damage induced by 5-fluorouridine; 330,000 compounds, 2.3% hits; AID 504467, 2011; also: % is scaled to controls: 0 for no effect and ±100 for the full control effect; nearly all actives have a fitted effect of over 55% in size
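Step one: seed 2,000 cells per well. Step two: pin-transfer compound or DMSO alongside 5-fluorouridine. Step three: incubate 16 hr, 37 °C, 5% CO2. Step four: add ONE-Glo, wait 30 min, read luminescence.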
Rab9 prom act: qHTS Assay for Rab9 Promoter Activators. Huh7 Rab9 promoter-luciferase reporter, luminescence, 24 h. Potency, µM (doses to about 9.22 µM), without a hit: top-dose activation, negative = inhibition, most hits filed as activators. 320,000 compounds, 2.8% hits; also: % of control where 0% means no effect; nearly all actives have a fitted effect of over 60% in size
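Quantitative HTS format; Huh7 Rab9-luciferase reporter cells (1500/well) receive compound 2 h post-plating, incubate 24 h at 37 °C, then get luciferase reagent for 10 min before luminescence reading.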
NPC1 promoter act: qHTS Assay for NPC1 Promoter Activators; 320,000 compounds, 2.4% hits; AID 485313, 2010; Huh7 NPC1 promoter luciferase reporter, 24 h; Potency, µM (highest dose often 9.22 µM), for inactives: at the top dose activation, hits mostly activators; also: % of control where 0% means no effect; nearly all actives have a fitted effect of over 60% in size
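Readout is luciferase luminescence, reflecting NPC1 promoter activation in stably transfected Huh7 cells after 24 h compound exposure at 37 °C in reduced-serum medium with 10% FBS.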
* = called active by the depositor; ? = inconclusive; / = no result shown; ! = not active in a repeat. Calls follow the shape of the dose curve; as a rule, active = well fitted curve in the direction sought with a large enough effect; inconclusive = small, poorly fitted or top-dose-only effect, or another doubt; inactive = no such curve, though single readings can be large; an effect the other way counts as inactive or inconclusive. Potency is read from the fitted curve at half-maximal effect.

SMILES | ELG1 genotox | FLuc modulator | SMN2 splice up | ELG1 DNA repair | Rab9 prom act | NPC1 promoter act
C/C(=N\NC(=S)Nc1ccccc1C)c1ccc(O)cc1 | 3% | 21µM* | -10% | 1% | 9% | 1%
COc1ccccc1CCNC(=O)Cn1c(=O)oc2ccccc21 | -8% | 15µM* | / | 1% | 4% | -7%
CCC(=O)Nc1ccc2c(c1)ncn2-c1ccccc1 | ? | 15µM* | ? | ? | ? | ?
COCCn1c(SCC(=O)/C=C2\N(C)c3ccccc3C2(C)C)nnc1-c1ccncc1 | -17% | -2% | -48% | 21µM* | -11% | -1%
Cc1cc(C)c(S(=O)(=O)/N=C2\C=C(NS(=O)(=O)c3ccccc3)C(=O)c3ccccc32)c(C)c1 | 2% | -16% | / | -6% | 10% | 10%
COC(=O)C1=C(NC(C)=O)CCS1 | -1% | 3% | -8% | 17% | 3% | 0%
Nc1cc(=O)[nH]c(SCC(=O)Nc2nc3ccc([N+](=O)[O-])cc3s2)n1 | -2% | ? | 6% | 9% | -1% | -3%
COc1ccc(N=C2C(=O)Nc3ccc(C)c(Br)c32)cc1 | 3% | 8.5µM* | / | 7% | -7% | -4%
COc1ccccc1-n1cnc2cc(NC(=O)c3ccco3)ccc21 | ? | ? | 10µM* | ? | -6% | -13%
CC(=O)NC(C(=O)O)C(C)(C)SN=O (centres undefined) | / | / | -3% | / | / | /
Cc1ccc(C(=O)CC2(O)C(=O)N(Cc3ccccc3)c3ccccc32)c(C)c1 (centres undefined) | / | 19µM* | -21% | / | / | /
Cc1ccc(-n2nc3c(=O)n(CCCC(=O)NC(C)c4ccccc4)nc(C)c3c2C)cc1 (centres undefined) | / | -2% | / | / | / | /
O=C(CSc1ccccn1)Nc1nc2ccccc2s1 | ? | ? | 19% | ? | 21% | 22%
Cc1nc(C(C)NC(=O)CCc2nnc(CCCc3ccccc3)o2)c(C)s1 (centres undefined) | ? | 15µM* | 16µM* | ? | 2.8µM* | ?
N#C/C(=C(\O)Cc1ccccc1)c1nc2ccccc2[nH]1 | ? | -3% | -25% | ? | -3% | 3%
Cc1ccc(C)c(Cn2c(=O)n(Cc3ccccc3)c(=O)c3c(C)c(C)sc32)c1 | / | 6% | -1% | / | / | /
CCOC(=O)N1CCC(NC(=O)Cn2cc3c(n2)CCC(C)C3)CC1 (centres undefined) | -5% | -2% | -6% | -2% | -4% | 3%
CCc1cc2cc(C)cc(C)c2nc1SCC(=O)N1CCN(C(=O)c2ccco2)CC1 | -3% | -3% | -5% | 8.2µM* | 2% | -1%
CCOC(=O)Cc1cc(=O)n2[nH]c(-c3ccccc3)cc2n1 | 5% | ? | 22% | ? | 12% | 1%
CCOc1cc(/C=C/c2cc(C(=O)O)c3ccccc3n2)ccc1OC | ? | 1.3µM* | 22µM* | ? | ? | ?
O=C1NN(c2ccc(Cl)cc2)C(=O)/C1=C\c1ccc(-c2cccc(C(=O)O)c2)o1 | 15% | 17µM* | 26% | ? | 14% | 7%
O=C1c2ccc3c4c(ccc(c24)C(=O)N1c1cccc(O)c1)C(=O)N(c1cccc(O)c1)C3=O | -14% | -2% | / | 6.5µM* | -49% | -34%
Cc1ccc(NC(=O)c2ccc3c(=O)n4c(nc3c2)CCC4)cc1F | ? | / | / | ? | 2.5µM* | 3.2µM*
CC(=O)Oc1ccc(C(=O)Cc2ccc3ccccc3n2)c(O)c1C | ? | 5.4µM* | ? | ? | ? | ?
N/C(=N\OC(=O)c1ccccc1Cl)c1ccccn1 | 0.52µM* | 0.15µM* | ? | ? | 0.63µM* | 0.35µM*
SMILES | ELG1 genotox | FLuc modulator | SMN2 splice up | ELG1 DNA repair | Rab9 prom act | NPC1 promoter act
C/C(=N/NC(=O)c1ccoc1C)C12CC3CC(CC(C3)C1)C2 | ? | ? | -3% | ? | 4% | 1%
CCCCn1cnc2c([nH]c3ccccc32)c1=O | 4% | ? | 0% | ? | 2% | 16%
CC(C)(C)OC(=O)C[C@@H]1C/C=C\C[C@H](CC(=O)N(CCO)Cc2ccccc2)C(=O)NC[C@@H](c2ccccc2)OC1=O | 2% | / | / | -17% | / | /
COc1ccc(N2CCN(C(=O)c3cc(-c4cc(OC)ccc4OC)nc4ccccc34)CC2)cc1 | -15% | 1% | / | 7.3µM* | -2% | -4%
CC(C)(C)C(=O)Nc1nc2ccc(S(C)(=O)=O)cc2s1 | 6% | ? | 7.9µM* | ? | 1.8µM* | ?
Cc1noc(C)c1CSCC(=O)Nc1ccccc1N1CCCCC1 | -2% | 4% | / | -16% | -4% | -2%
Cc1ccnc(SCc2cc(=O)c(OC(=O)c3ccc(Cl)c([N+](=O)[O-])c3)co2)n1 | 3% | -10% | 13% | 21µM* | -7% | 1%
COc1ccc(CCNC(=S)NNC(=O)c2c(Br)c(C)nn2C)cc1OC | 1% | -7% | / | 8% | 0% | 0%
Cc1cc2c(cc3c(SCc4ccc(Cl)cc4)nnc(C)n32)o1 | / | -17% | / | / | / | /
CC(=O)c1cc(Cl)ccc1OCC(=O)Nc1cccc(S(=O)(=O)N2CCCC2)c1 | 1% | ? | / | -12% | 0% | 3%
Cc1cccc(NC(=O)Cn2c(=O)c3cccn3c3ccccc32)c1C | / | -4% | / | / | / | /
O=C(NCc1cccnc1)/C(=C/c1ccc(-c2cccc(Cl)c2)o1)S(=O)(=O)c1ccccc1 | -22% | 2% | -99% | ? | -27% | -29%
CC(C)NC(=S)N1CCN(Cc2ccc3c(c2)OCO3)CC1 | 0% | -1% | -2% | 6% | -5% | -6%
Cc1ccc(C(=O)NCC(=O)OCC(=O)Nc2cc(S(=O)(=O)N3CCOCC3)ccc2C)cc1 | -4% | ? | / | 22% | -9% | -3%
O=C(Nc1ccc(NC(=O)c2ccco2)nc1)c1cccc(F)c1 | ? | 5.4µM* | / | ? | 3.2µM* | 0.89µM*
C#CCOc1ccc(/C=C2/C(=O)N(c3cccc(C(=O)O)c3)N=C2C)cc1OC | 10% | 12µM* | / | ? | -1% | -1%
CCOc1ccccc1NC(=O)c1cc(-c2cc(OC)c(OC)c(OC)c2)nc2ccccc12 | -9% | 0% | / | ? | 9% | -2%
Cc1ccc(-c2cn(-c3ccccc3)c(=S)[nH]2)cc1C | 3.3µM* | 12µM* | / | ? | 0.13µM* | 1.1µM*
Cc1ccc(O)c(Nc2ncnc3ccc([N+](=O)[O-])cc23)c1 | -20% | 1% | / | 13µM* | 4% | 20%
